# Screening data (PubChem)
# Many of the other results were omitted from the sample, so hits are more common in it than they were.
# Methyltransferases: Primary Screen for Target Class Profiling of Small Molecule Inhibitors of Methyltransferases; 3.9% of 25,000 active; purified enzyme, MTase-Glo SAH luminescence; hits give low values; AID 1745853, 2022; calls only at 40 µM; call rule not given here
#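 Each enzyme was assayed with SAM and its substrate. SAH formation detected by MTase-Glo luminescence; single-point 40 uM screen[…].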
# Active calls of the source: *; i = inactive; + = active, no number. % is scaled to controls: 0 for no effect and ±100 for the full control effect.
SMILES,Methyltransferases
Cc1ccc(S(=O)(=O)c2nnn3c2nc(NC2CCCC2)c2ccccc23)cc1C,i
COc1ccccc1CNC(=O)C1c2c(n(C)c3ccccc23)SCC(=O)N1c1cc(Cl)ccc1OC (configuration not stated),i
CC1(C(=O)NC2CCCCCC2)Cn2c(cc3ccccc32)C(=O)N1CC1CCCO1 (configuration not stated),i
CC(C)NC(=O)c1ccc2c(=O)n(C(C)C)c3nn(CC(=O)NC4CCCC4)c(=O)n3c2c1,i
CCc1cccc(NC(=O)Cn2c(=O)oc3cc(S(=O)(=O)N4CCCCC4)ccc32)c1,i
Cc1ccc(C(N)=O)cc1-c1cc(NCc2cccnc2)nc2[nH]ccc12,i
CNc1nc(Nc2ccc(C(=O)N3CCOCC3)cc2OC)nc2[nH]cc(Cl)c12,i
COCCN1C(=O)c2ccc(-c3ccco3)n2CC1(C)C(=O)NC1CCCCCCC1 (configuration not stated),i
N=C(N)SCCN,+
CC#C[C@@H](CC(=O)O)c1ccc(OCc2cccc(-c3ccc(C(F)(F)F)cc3)c2)cc1,+
C=C(C)C(=O)OC1CC2(C)OC(=CC2=O)C(=C)CC2OC(=O)C(=C)C12 (configuration not stated),i
Cc1ccc2n1CCN(C(=O)Nc1cccc(C(F)(F)F)c1)C2C(C)C (configuration not stated),i
Nc1ncnc2c1nc(N)n2[C@@H]1O[C@H](CO)[C@@H](O)[C@H]1O,i
c1ccc(Nc2cc3c(cn2)NCCN(Cc2cccs2)C3)cc1,i
Cc1ccc(-c2n[nH]n3c2nc(=O)c2ccc(C(=O)NCc4ccccc4Cl)cc23)cc1,i
COc1ccc(Nc2nc3c(S(=O)(=O)c4ccc(C)cc4)nnn3c3ccccc23)cc1OC,i
OCCc1ccc(O[C@@H]2O[C@H](CO)[C@@H](O)[C@H](O)[C@H]2O)c(O)c1,i
CCCC1c2ccc(C)n2CCN1C(=O)Nc1cccc(C)c1C (configuration not stated),i
CN(C)Cc1nnc(C2CC(NC(=O)Cc3c(F)cccc3Cl)C2)n1C (configuration not stated),i
Cc1ccc(Cn2c(=O)c3ccccc3n3c(CCC(=O)N4CCC(C)CC4)nnc23)cc1,i
CCCn1c(=O)c2ccc(C(=O)NCC(C)C)cc2n2c(=O)n(Cc3ccccc3Cl)nc12,i
CCCn1c(=O)c2ccc(Cl)cc2n2c(=O)n(CC(=O)c3ccc(OCC)cc3)nc12,i
CCCc1noc(-c2cccn3c(CNC(=O)c4ccc(OCC)cc4)nnc23)n1,i
COc1ccc(Cn2c(=O)c3ccccc3n3c(-c4cccc(OC)c4)nnc23)cc1,i
CC(C)n1c(=O)c2ccc(C(=O)NC3CCCCC3)cc2n2c(=O)n(Cc3ccccc3)nc12,i
SMILES,Methyltransferases
Cc1ccccc1CN1C(=O)c2nc3ccccc3n2CC1(C)C(=O)NC1CCCCC1C (configuration not stated),i
Cc1ccc(NC(=O)Cn2nc3n(C)c(=O)c4ccc(C(=O)NC5CCCCC5)cc4n3c2=O)cc1F,i
COc1ccccc1NC(=O)Cn1nc2n(CCCOC(C)C)c(=O)c3ccccc3n2c1=O,i
CSC(=O)OCC1=C[C@@H]2OC(=O)C3=CO[C@@H](O[C@@H]4O[C@H](CO)[C@@H](O)[C@H](O)[C@H]4O)[C@H]1[C@@H]32,+
CCc1cccc(N2C(=O)c3cc(-c4ccc(OC)cc4)nn3CC2(C)C(=O)NCc2ccccc2OC)c1 (configuration not stated),i
Cc1noc2c(-c3cnn(C)c3)cc(-c3cccnc3)nc12,i
CCOc1ccccc1CN1C(=O)c2cc(C(C)(C)C)nn2CC1(C)C(=O)NCc1ccccc1 (configuration not stated),i
COc1ccc(CCNC(=O)CCc2nnc3n(Cc4ccc(F)cc4)c(=O)c4ccccc4n23)cc1OC,i
Cc1cc2c(C(C)C)c(O)c(O)c(C=O)c2c(O)c1-c1c(C)cc2c(C(C)C)c(O)c(O)c(C=O)c2c1O,+
COc1c2c(c(C)c3c1C(=O)OC3)O[C@@]1(C)C[C@@H](OC(C)=O)[C@]34O[C@](OC)(CC[C@]3(C)[C@H]1C2)OC4(C)C,+
C=CC(=O)N1CCC[C@@H](n2nc(-c3cccc(C(=O)Nc4ccc(C(C)C)c(C)c4)c3)c3c(N)ncnc32)C1,i
